Data from PubChem BioAssay AID1259398 (Fisher Drug Discovery Resource Center, 2018).
“And” between values parts separate entries of the source, which are not always exact repeats. Equal values may be shown once. The whole screen tested about 290,000 compounds, of which about 230 (0.079%) were called active. The sample holds actives, similar compounds and a random draw of the others, so the mix is not that of the screen. A number with no mark means an inactive call. Rule as the data show it: active = inhibition above about 40%; inactive = the rest.

molecular target: Cyclic GMP-AMP synthase (Homo sapiens) (UniProt Q8N884); test: Primary biochemical luminescence assay for human cyclic GMP-AMP synthase inhibitors (AID 1259398); conditions: recombinant h-cGAS, ATP depletion, Kinase-Glo luminescence; at 12.5 µM; stronger effect = higher value;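 also: 0% = vehicle reaction and 100% = reaction without DNA for no activity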
Sequence (Q8N884 whole entry, looked up): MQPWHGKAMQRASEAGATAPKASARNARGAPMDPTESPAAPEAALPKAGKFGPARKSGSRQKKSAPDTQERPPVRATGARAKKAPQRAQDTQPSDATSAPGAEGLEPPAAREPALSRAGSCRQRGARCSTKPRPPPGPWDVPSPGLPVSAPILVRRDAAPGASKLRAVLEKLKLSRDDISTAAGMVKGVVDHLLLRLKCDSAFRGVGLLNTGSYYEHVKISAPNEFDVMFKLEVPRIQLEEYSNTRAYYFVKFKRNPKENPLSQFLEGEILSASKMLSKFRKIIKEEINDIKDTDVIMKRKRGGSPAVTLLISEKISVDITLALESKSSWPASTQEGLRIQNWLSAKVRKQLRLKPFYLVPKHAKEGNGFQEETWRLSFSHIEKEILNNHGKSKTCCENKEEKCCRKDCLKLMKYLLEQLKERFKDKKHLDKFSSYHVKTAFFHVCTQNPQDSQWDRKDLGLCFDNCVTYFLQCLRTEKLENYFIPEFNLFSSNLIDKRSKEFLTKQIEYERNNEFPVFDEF

SMILES	inhibition
O=c1c(O)c(Br)ccc2c(Br)c(O)c(O)c(O)c12	70.1% (active)
O=C(O)c1cc(-c2ccco2)nn1-c1ccccc1Cl	-7.88%
C[N+](C)(CCCCCC[N+](C)(C)CCCN1C(=O)c2cccc3cccc(c23)C1=O)CCCN1C(=O)c2cccc3cccc(c23)C1=O	90.3% (active)
CCOc1ccc(N2CCN(C(=O)CCc3ccccc3)C(C)C2=O)cc1 (stereo unspecified)	-2.37%
CN(Cc1nc2ccccc2n1C)C(=O)[C@H]1CCCO1	-5.26%
N#Cc1cccc(COc2ccc(NC(=O)NCCO)cc2Cl)c1	0.266%
CCc1nnc(CNc2cc(Cl)ccc2F)n1C	-5.8%
Nc1cc(-c2cccc(Cl)c2)nn1-c1ccc(C(=O)N2CCOCC2)cc1	-3.59%
O=C(NNc1cccc(Cl)c1)[C@@H]1CCCN1c1nccc(Nc2ccccc2)n1	-0.74%
N#CC1C(=N)C(C#N)(C#N)C(c2ccco2)C2CCCC=C12 (stereo unspecified)	-7.43%
CC(NC(=O)c1ccc(Br)cc1F)C(=O)N1CCOCC1 (stereo unspecified)	-5.97%
COCCNC(=O)Cn1nc2c(c1NC(=O)c1cc(OC)cc(OC)c1)CSC2	-4.38%
COc1ccc(-c2nc3ccccc3c(=O)n2Cc2ccc(F)cc2)c(OC)c1OC	-5.68%
Cc1ccc(C)c(C(C)NC(=O)c2ccccc2-c2nn[nH]n2)c1 (stereo unspecified)	-2.34%
COC[C@@H]1CCCN1C(=O)c1ccc(-n2nc(-c3cccc(Cl)c3)cc2N)cc1	2.07%
CC(Nc1nc2c(c(=O)[nH]c(=O)n2C)n1Cc1ccccc1)c1ccccc1 (stereo unspecified)	2.23%
CC(=O)Nc1ccccc1OS(=O)(=O)c1ccc(Br)cc1	0.158% and 5.4%
COc1ccccc1OC1CCN(C(=O)CCC2(Cc3ccccc3)CCC(=O)N2)CC1 (stereo unspecified)	-5.11%
Cc1ccnc2nc(C(=O)N3CCCC3CN3CCCC3)nn12 (stereo unspecified)	-10.3%

SMILES	inhibition
Cn1c(SCC(=O)N2CCN(c3ccccc3)CC2)nnc1C(F)(F)F	-6.17%
Cc1ccc(/C=C/C(=O)N(C)C(C)c2cccc(S(N)(=O)=O)c2)o1 (stereo unspecified)	-0.284%
CN(CCCOc1ccccc1Cl)C(=O)C1(N)CC1	-6.84%
Cc1csc(=O)n1CCC(=O)Nc1ccc(S(=O)(=O)N(C)C(C)C)cc1	7.25%
Cc1csc(C2CCN(S(=O)(=O)c3ccc(F)cc3Cl)CC2)n1	-7.52%
CC(C)Nc1ccc(C(=O)N[C@H](C)C(C)(C)C)cn1	-9.34%
C=CCCC(O)CN(Cc1c(CC)nn(-c2ccccc2)c1Oc1cccc(OC)c1)CC1CC1 (stereo unspecified)	-5.62%
COc1ccc(NS(=O)(=O)c2cc(C(=O)Nc3ccc(C)cc3)ccc2C)cc1	-2.65%
O=C(O)C=Cc1ccc(Br)s1	-0.785%
O=C1c2cccc3cccc(c23)C(=O)N1CCCCCc1n[nH]c(=S)o1	-2.3%
C=CCNc1ccccc1C(=O)N1[C@@H]2CC[C@H]1CC(O)C2 (stereo partly specified)	-2.12%
O=C(CCNC(=O)C1CC2(CCNCC2)CN1)Nc1nccs1 (stereo unspecified)	-7.06%
NS(=O)(=O)c1ccc(CNc2ccc3ncc(-c4ccc(Oc5ccccc5)cc4)n3n2)cc1	-8.75%
Cn1cnnc1Sc1ccc(Cl)cc1NC(=O)C1CCCCC1	-8.95%
Cc1ncc(CN(C)CC2CCN(c3ccccc3)C2)[nH]1 (stereo unspecified)	-4.21%
CC(C)CSc1nc2c(c(=O)n(C)c(=O)n2C)n1CC=Cc1ccccc1	-0.843%
CS(=O)(=O)c1cccc2sc(Cl)nc12	-7.81%
CCN1C(=O)N(Cc2cccc(OC)c2)C(=O)C12CCN(Cc1cn[nH]c1-c1ccc(F)cc1)CC2	11%
NC(=O)C1CCCN1C(=O)NC(=O)CSc1ccccc1Cl (stereo unspecified)	20.8%

SMILES	inhibition
Cc1ccc(S(=O)(=O)NCc2ccc3c(c2)OCO3)c(C)c1C	-9.87%
Cc1cccc(-n2ccc3nc(N4CCCCC4)ncc3c2=O)c1	-4.1%
O=C(c1cc(-c2ccccc2F)on1)N1CCc2ccc(O)cc2C1	-0.786%
N#CC1C(=N)SC(=N)C(C#N)C1c1cccc(O)c1 (stereo unspecified)	65.3% (active)
COc1cc(S(=O)(=O)Nc2c(F)cccc2F)cc(C(=O)O)c1OC	9.01%
CC1CCc2c(sc(NC(=O)c3cccs3)c2C(=O)Nc2ccc(Cl)cc2)C1 (stereo unspecified)	-14.3%
Cc1c(C(=O)N2CCC(Cc3ccccc3)CC2)cnc2c(-c3cccc(C(F)(F)F)c3)cnn12	-4.43%
COc1ccccc1OC1CN(Cc2cc(C)[nH]n2)C1	-4.73%
CCC(C(=O)N1CCN(C(C(=O)Nc2cccc(Cl)c2)C2CCCC2)CC1)c1ccccc1 (stereo unspecified)	-0.887%
CS(=O)(=O)N1CCC(C(=O)NCc2cc(-c3ccc4c(c3)OCCO4)on2)CC1	-5.92%
CCOc1cc(Br)cc(/C=N\Nc2nc(N3CCCCC3)nc(N3CCCCC3)n2)c1O	-5.11%
COCCN(CCC(=O)N1CCC(Cc2ccccc2)CC1)c1nc(Cc2cccc(OC)c2)ns1	-5.55%
COCc1nnc2sc(Cc3ccc4c(c3)CCCC4)nn12	45.2% (active)
CC(C)(CCl)C(=O)N1CCN(c2ncnc3c2nnn3-c2cccc(F)c2)CC1	-5.18%
CC(=O)c1[nH]c(C)c(C(=O)N2CCCCC2CCc2ccccn2)c1C (stereo unspecified)	-5.8%
CN1C(=O)[C@]2(C)[C@H](c3ccccc31)[C@@H](C(N)=O)CN2C(=O)CC(C)(C)C	-2.6%
CCOC(=NCc1ccccc1)NC(=O)c1cccc(C(F)(F)F)c1	-4.46%
CC(=O)c1cccc(N2C(=O)C3C4C=CC(C5CC45)C3C2=O)c1 (stereo unspecified)	-3.94%
